Test results as given in PubChem BioAssay AID485395 (ICCB-Longwood Screening Facility, Harvard Medical School, 2010).
The campaign covered roughly 120,000 compounds. About 55 (0.05%) were called active. Rule as the data show it: active = inhibition above about 25% (passing the limit was not always enough); inactive = the rest. Shown is part of a subset that was picked to be rich in actives.

System: replicative DNA helicase (DnaC/DnaB), Staphylococcus aureus
Experiment: inhibitors of S. aureus replicative helicase, primary screen, biochemical, fluorescence unwinding readout (AID 485395);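 also: 0% = mean of negative control wells and 100% = mean of positive control wells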
Settings: purified S. aureus helicase, fluorescence unwinding assay; stronger effect = higher value; concentration not given here

inhibition, inactive:
Cc1ccc(-c2nc(C#N)c(NCc3ccc4c(c3)OCO4)o2)cc1 5%
Cc1ccc(-n2nc(C)c(C(=O)N(Cc3ccccc3)C(C)C)c2-n2cccc2)cc1 22%
Cc1ccc(C(=O)COC(=O)c2cc3cc(Br)ccc3oc2=O)cc1 -19%
COc1ccc(C(=O)CSC2=C(C#N)C(C)(C)C(C#N)=C(N)N2)cc1 -9%
CCCSc1nnc(Nc2ccccc2OC)s1 -21%
Cc1cc(=O)n(-c2cccc(C(F)(F)F)c2)[nH]1 -1%
CC1=C(C(=O)NCCC(C)C)C2(CCC(C)CC2)OC1=O (stereo not drawn) 1%
c1ccc(CCNCc2cn[nH]c2-c2cccs2)cc1 -16%
CN(Cc1ccccc1)S(=O)(=O)c1ccc2c3c(cccc13)C(=O)N2 5%
CCOc1ccc(NC(=O)Cn2c(=O)n(CC(=O)NC3CCCC3)c(=O)c3ccccc32)cc1 -11%
O=C(NC(c1ccccc1)c1ccccc1)C1COC2C=CC=CC2O1 (stereo not drawn) 5%
COc1ccc(/C=C/C(=O)CC(=O)c2ccccc2O)cc1 -17%
NC(=O)COC(=O)/C=C/c1ccc(S(=O)(=O)N2CCOCC2)cc1 -10%
Cc1nc2ncnn2c(C)c1CCC(=O)N(Cc1cccnc1)c1ccc2c(c1)OCO2 -82%
CN1CCN(C(=O)c2ccc(-c3ccc(Br)cc3)o2)CC1 -25%
COc1ccc(OC)c(NC(=O)CSc2nccn2-c2cccc(Cl)c2)c1 3%
Cc1cc(C)c2nc(-c3ccco3)cc(C(=O)O)c2c1 5%
CCc1ccccc1NC(=O)Cn1ncc2c(=O)oc3ccccc3c21 4%
CC(Sc1nncn1C)C(=O)NCCC1=CCCCC1 (stereo not drawn) 9%
Cc1ccc2[nH]c(=O)c3cc(C(=O)N4CCCc5ccccc54)sc3c2c1 8%
COc1ccccc1N=Cc1c(O)n(-c2ccccc2OC)c(=O)[nH]c1=O 8%
OCc1nc2ccccc2n1CC1CC1(Cl)Cl (stereo not drawn) -17%
Cc1cc(F)ccc1S(=O)(=O)Nc1ccccc1C(=O)OCC(=O)N1CCCC1=O 4%
CCOc1cccc(C(=O)NN2CCOCC2)c1 -7%
CC(C)NC(=O)CCc1c[nH]c2ccccc12 13%
O=C(NCC1CCCO1)c1ccc2c(=O)n3c(nc2c1)CCCCC3 (stereo not drawn) 2%
Cc1nc2cc(N=Cc3ccc(Cl)cc3)ccc2n1Cc1ccccc1 10%
O=C(Nc1cccc(C(F)(F)F)c1)/C(=C\c1cccnc1)NC(=O)c1cccs1 -22%
